# Test results taken from PubChem BioAssay AID588790 (National Center for Advancing Translational Sciences (NCATS), 2011).
# Among all 1,200 compounds or so, about 85 (7%) were called active. The sample holds actives, similar compounds and a random draw of the others, so the mix is not that of the screen. Calls follow the shape of the full dose curve.
# Target: Beta-2 adrenergic receptor (Homo sapiens) (UniProt P07550)
# Assay: qHTS assay of beta-arrestin-biased ligands of beta2-adrenergic receptor: Hit Validation with GloSensor; as to activation: 0% is about no effect
# Details: W9-Glo22F cells, GloSensor cAMP luminescence, beta2AR agonism; activation: at 46.1 µM (top of the series)
# Source text: The concept of biased agonism is an emerging concept of molecular pharmacology which proposes that seven transmembrane receptors (7TMRs) or G protein-coupled receptors (GPCRs), exist in multiple signaling conformations and complexes and that ligands (either agonists or antagonists) can induce signaling biased responses for distinct signal transduction cascades.
# Furthermore, accumulating evidence over the last decade has drawn attention to a novel function of beta-arrestins as signal transducers that scaffold various signaling molecules upon activation of 7TMRs. […] This beta-arrestin-biased signaling presumably leads to distinct physiological outcomes from those by G protein activation.
# Additionally, the active receptor conformations which […] on this beta-arrestin signaling are likely different from those activating G protein signaling
# The goal of this screening project is to discover and optimize novel beta-arrestin-biased ligands for beta2-AR signaling. A luminescent cell-based assay for beta2-AR-mediated agonism, known as the Tango assay, has been validated in which ligand binding of a recombinant beta2-AR and subsequent recruitment of a recombinant beta-arrestin lead to the release of the transcriptional activator tTA, which upregulates transcription of a tTA-responsive luciferase gene. […] After compounds were identified in this primary screen, they were tested in a counter screen that used luminescence as measure through the GloSensor reagent.
# NIH Molecular Libraries Probe Production Network [MLPCN]
# NIH Chemical Genomics Center [NCGC]
# PI: Bryan Roth (UNC) and Bob Lefkowitz (Duke)
# 2 uL of W9-Glo22F cells are dispensed into a white 1536-well plate. They are incubated overnight at 37 deg C at 5% CO2. 23 nL of compounds and controls are pinned into the wells. Then 2 uL of GloSensor is added and the plate is incubated for 10 min at room temperature.The plates are then read on the ViewLux for luminescence.
# Potency is read from the fitted curve at half-maximal effect.
# Sequence of Beta-2 adrenergic receptor (Homo sapiens) (P07550 whole entry, looked up): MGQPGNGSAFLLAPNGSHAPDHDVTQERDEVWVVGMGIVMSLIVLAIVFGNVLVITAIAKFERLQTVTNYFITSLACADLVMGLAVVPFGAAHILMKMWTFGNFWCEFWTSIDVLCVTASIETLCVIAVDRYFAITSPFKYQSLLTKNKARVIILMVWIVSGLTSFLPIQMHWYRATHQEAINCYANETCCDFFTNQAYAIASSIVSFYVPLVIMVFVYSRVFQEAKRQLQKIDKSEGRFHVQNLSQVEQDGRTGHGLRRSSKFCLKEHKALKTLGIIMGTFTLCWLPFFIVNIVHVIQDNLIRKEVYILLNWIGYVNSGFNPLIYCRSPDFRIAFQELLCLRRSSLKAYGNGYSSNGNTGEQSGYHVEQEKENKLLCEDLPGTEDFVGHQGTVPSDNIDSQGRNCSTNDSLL
Compound,activation,Potency
O=C(Cn1c(=O)c2sccc2n(Cc2cccc([N+](=O)[O-])c2)c1=O)NCCc1ccccc1,-1.16% (inactive),
S=c1nc2ccccc2c2nc(-c3ccccc3)[nH]n12,,18.4 µM (active)
CC(C)NC(=S)N/N=C/c1cccs1,-1.16% (inactive),
CCC1CCCCN1CC(=O)Nc1cc(C)nn1-c1nc(C)cc(C)n1 (configuration not stated),,7.31 µM (active)
CC(C)C(=O)COc1c2occc2cc2ccc(=O)oc12,,13 µM (active)
CCc1cc(C(=O)N(CC(C)C)c2c(N)n(Cc3ccccc3)c(=O)[nH]c2=O)sc1C,-1.01% (inactive),
CCOc1ccc(/C(CCC(=O)O)=N/NC(=S)NC(C)C)cc1,1.71% (inactive),
NC(=S)N/N=C/c1ccc(-c2ccccc2)o1,0% (inactive),
Cc1nn2c(nc1=O)NNC2(C)C(C)(C)C (configuration not stated),0% (inactive),
CCOC(=O)c1ccccc1NC1c2ccccc2C(=O)N1C1CCN(C(=O)OCC)CC1 (configuration not stated),-1.16% (inactive),
Cc1cccc(NC(=S)NC(=O)C2CC2)c1,-1.16% (inactive),
O=C(NC1CCCCC1)N(Cc1cc2cc3c(cc2[nH]c1=O)OCCO3)CC1CCCO1 (configuration not stated),1.16% (inactive),
S=C(Nc1ccccc1)Nc1nc2ccccc2n1CCOc1ccc(Br)cc1,-1.16% (inactive),
CCNC(=S)N/N=C/c1sccc1C,0% (inactive),
C/C(=N\NC(=S)NC(C)C)c1ccccc1OC(F)F,-1.16% (inactive),
COc1ccc(C(=O)N/N=C/C(Br)=C/c2ccccc2)cc1,-1.16% (inactive),
Cc1nc2ccccc2c(=O)n1N,5.81% (inactive),
Cc1ccccc1-c1nc2c3ccccc3nc(=S)n2[nH]1,8.6% (inactive),
FC(F)(F)c1cc(Nc2ccccc2)nc(-c2ccccn2)n1,,18.4 µM (active)

Compound,activation,Potency
COC(=O)c1c(NC(=O)CS(=O)(=O)c2ccccc2)sc(C)c1C,0% (inactive),
CC(C)[C@H](NC(=O)c1ccccc1Cl)C(=O)Nc1nc(-c2ccccn2)cs1,1.16% (inactive),
COc1cccc(OCC(=O)Nc2c3c(nn2-c2ccc(F)cc2)CS(=O)(=O)C3)c1,3.64% (inactive),
COC(=O)COc1cccc2c(=O)n(CC(=O)Nc3ccc4c(c3)OCCO4)ccc12,0% (inactive),
NC(=S)N/N=C/c1ccccc1OC(=O)c1cc2ccccc2oc1=O,1.16% (inactive),
NNc1ccc(Cl)nn1,0.306% (inactive),
COc1cccc(/C=N/Nc2ncc(C(F)(F)F)cc2Cl)c1O,,25.9 µM (active)
COc1ccc(CN=C2NN=C(c3ccccc3)CS2)cc1,-1.16% (inactive),
CCN(CC)c1cc(C(F)(F)F)nc(-c2ccccn2)n1,-1.16% (inactive),
COC(=O)c1scc(C)c1S(=O)(=O)Nc1ccc(C)cc1,-2.33% (inactive),
COc1ccc(/C(C)=N/NC(=S)NCCc2ccccc2)c(O)c1,0% (inactive),
N=c1n(Cc2ccccc2)c2ccccc2n1Cc1ccccc1,0.153% (inactive),
CCCNC(=O)Cn1cnc2sc(C(=O)Nc3ccc4c(c3)OCO4)c(C)c2c1=O,-2.33% (inactive),
O=[N+]([O-])c1ccc(Cl)c(C2Nc3cccc4cccc(c34)N2)c1,,0.0046 µM (active)
C=CCNC(=S)N/N=C(\C)c1cccc(OC)c1,7.28% (inactive),
CCCCCC(=O)Nc1cccc(C2=NOC3(C2)C[C@@H](C(N)=O)N(C(=O)CC(c2ccccc2)c2ccccc2)C3)c1 (some centres not stated),0% (inactive),
CCOC(=O)C1=CN(Cc2cccc(-c3cccnc3)c2)S(=O)(=O)N(CC)C1C (configuration not stated),0% (inactive),
NC(=S)Nc1nc2ccccc2s1,2.48% (inactive),
CCOC(=O)C1(O)CC(C)=NN1C(=O)c1cccc(Cl)c1 (configuration not stated),-1.16% (inactive),

Compound,activation,Potency
O=C(Oc1c(Cl)cc(Cl)c2cccnc12)c1ccco1,-2.33% (inactive),
OCc1ccnc2c(O)cccc12,,25.9 µM (active)
C/C(=N\NC(=O)c1c[nH]c2ccccc12)c1ccc(C)s1,0.306% (inactive),
O=C(N/N=C/c1ccccc1OC(=O)c1ccc2c(c1)OCO2)c1ccccc1,4.96% (inactive),
Cc1cc(N)n(Cc2cccs2)n1,0.306% (inactive),
CN1CCN(C(=O)c2ccccc2[N+](=O)[O-])CC1,-1.16% (inactive),
C=C(C)C(=O)OC1(C(F)(F)F)Oc2cc(C)ccc2NC1=O (configuration not stated),0.306% (inactive),
CC(=O)Nc1ccc(S(=O)(=O)N2CCC(c3nnc(-c4ccc(C)cc4)o3)CC2)cc1,2.33% (inactive),
Cc1cc(C)nc(-n2nc(C)cc2NC(=O)CN2CCCC2)n1,,20.6 µM (active)
CNc1sc(C(=O)c2cccs2)c(N)c1-c1nc2ccccc2s1,-1.16% (inactive),
CCC(NC(C)C)C(O)c1ccc(O)c(O)c1 (configuration not stated),,0.0065 µM (active)
CCc1n[nH]c(=S)n1/N=C/c1ccc(N(CC)CC)cc1,-2.48% (inactive),
Cn1c(/C=C/c2ccc([N+](=O)[O-])o2)nc2ccccc2c1=O,2.48% (inactive),
CCC(=O)N1CCC2(CC1)Oc1ccc(Cl)cc1C(=O)C21CC(c2ccccc2)=NO1 (configuration not stated),,23.1 µM (active)
Cc1cc(-c2n[nH]c(=S)n2/N=C/C(Br)=C/c2ccccc2)n[nH]1,0% (inactive),
CC1=NN(C(N)=S)C(=O)C1N=Nc1ccccc1 (configuration not stated),,18.4 µM (active)
C=CC[n+]1c(-c2ccc(OC)c(OC)c2)csc1NNC(=O)Nc1ccccc1,,10.3 µM (active)
Cc1ccnc(NC(=O)c2c(-c3ccccc3Cl)noc2C)c1,0.153% (inactive),
CCCNC(=O)COc1ccc2c(=O)c(Oc3ccccc3F)coc2c1,-1.16% (inactive),
